HepG2 tox: qHTS for Inhibitors of TGF-b: Cytotox Counterscreen. HepG2 CAGA-GFP viability, ATP luminescence, 18 h. Potency, µM (titrated, usually from 46.1 µM), inactives show top-dose activity change, negative = cytotoxicity, most hits filed as cytotoxic. 0.76% of 410,000 active. AID 588856, 2011; note: potency is the fitted concentration of half-maximal effect
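HepG2 CAGA-GFP cells (1000/well, DMEM with 1% FBS) received compound, then TGF-beta at 500 pg/mL final, and were incubated 18 hours at 37 degrees C. Viability was read by CellTiter-Glo luminescence. Media-only wells were set as complete cell-killing and DMSO as no toxicity.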
TGFb SMAD3 inh: qHTS for Inhibitors of TGF-b; HepG2 CAGA-GFP TGF-b/SMAD3 reporter, GFP fluorescence, 18 h; TGF-beta stimulated, 500 pg/mL final; Potency, µM (series often up to 46.1 µM), inactives show at the top dose activity, negative = inhibition, most hits filed as inhibitors; 1.2% of 410,000 active; note: potency is the fitted concentration of half-maximal effect; % is set by controls: 0 for no effect and ±100 for the full control effect; nearly all actives have a fitted effect of over 65% in size
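Cell-based qHTS in HEPG2 carrying a CAGA-GFP Smad reporter; compounds added before 500 pg/mL final TGF-beta, 18 h incubation at 37 degrees C, GFP fluorescence quantified per cell by imaging cytometry.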
TDP1 inh: qHTS Assay for Inhibitors of Tyrosyl-DNA Phosphodiesterase (TDP1) | recombinant TDP1, AlphaScreen DNA substrate cleavage | Potency, µM (highest dose often 130 µM), without a hit: top-dose activity change, negative = inhibition, usual class: inhibitors | 0.28% of 350,000 active | AID 485290, 2010 | Tyrosyl-DNA phosphodiesterase 1 (Homo sapiens), Q9NUW8; note: potency is the fitted concentration of half-maximal effect; % is set by controls: 0 for no effect and ±100 for the full control effect; nearly all actives have a fitted effect of over 40% in size
Target sequence (Q9NUW8 whole entry, looked up): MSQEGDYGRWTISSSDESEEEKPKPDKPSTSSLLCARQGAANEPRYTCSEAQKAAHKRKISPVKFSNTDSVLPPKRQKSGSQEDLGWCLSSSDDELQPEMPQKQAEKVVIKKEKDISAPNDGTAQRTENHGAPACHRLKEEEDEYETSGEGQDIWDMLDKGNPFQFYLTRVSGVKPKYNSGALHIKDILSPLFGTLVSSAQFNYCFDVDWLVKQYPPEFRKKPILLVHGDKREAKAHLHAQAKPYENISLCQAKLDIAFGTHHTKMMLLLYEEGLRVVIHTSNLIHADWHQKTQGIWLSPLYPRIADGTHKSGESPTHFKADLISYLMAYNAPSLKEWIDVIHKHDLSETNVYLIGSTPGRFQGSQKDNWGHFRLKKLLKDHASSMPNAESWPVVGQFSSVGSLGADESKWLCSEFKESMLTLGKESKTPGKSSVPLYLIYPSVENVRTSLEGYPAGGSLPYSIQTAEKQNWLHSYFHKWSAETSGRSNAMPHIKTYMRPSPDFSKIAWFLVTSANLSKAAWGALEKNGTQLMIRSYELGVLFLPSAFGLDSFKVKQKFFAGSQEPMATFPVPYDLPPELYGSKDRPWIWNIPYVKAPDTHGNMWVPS
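Recombinant human Tdp1 (E. coli-expressed, 1 nM final) preincubated with compounds 15 min at room temperature, then 5'-biotin/3'-phosphotyrosine-FITC DNA substrate (15 nM final) added for 5 min. AlphaScreen beads (10 ug/ml final) added 10 min; cleavage lowers signal.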
DT40 TDP1 CPT: qHTS for Inhibitors of human tyrosyl-DNA phosphodiesterase 1 (TDP1): qHTS in cells in presence of CPT; 12% of 420,000 active; chicken DT40 Tdp1-/-;hTDP1 cells + 20 nM CPT, ATP luminescence, 48 h; Potency, µM (highest dose often 46.2 µM), for the others: at the highest dose activity change, negative = growth inhibition, actives largely listed as inhibitors; note: potency is the fitted concentration of half-maximal effect; % is set by controls: 0 for no effect and ±100 for the full control effect; nearly all actives have a fitted effect of over 55% in size
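Chicken DT40 Tdp1-/- cells stably complemented with human TDP1 were seeded at 400 cells/well in medium containing 20 nM camptothecin, exposed to pin-transferred compounds, and grown at 37 °C for at least 48 hr. Viability was read as ATP luminescence.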
IL1B secr inh: qHTS for Inhibitors of Inflammasome Signaling: IL-1-beta AlphaLISA Primary Screen; activity change, % at 57.5 µM; 4.7% of 360,000 active; THP-1 LPS/ATP IL-1B secretion, AlphaLISA, 16 h; stronger effect = lower value; in the data active = activity change below about -50%; inconclusive = mostly about -30% to -49%; note: % is set by controls: 0 for no effect and ±100 for the full control effect
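THP-1 cells pretreated 1 hr with compounds (up to 57.5 uM final), then stimulated with LPS (250 ng/mL final) plus ATP (1.25 mM final); secreted IL-1B measured by AlphaLISA after 16 hr, decreased signal indicating inhibition.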
DT40 TDP1 no CPT: qHTS for Inhibitors of human tyrosyl-DNA phosphodiesterase 1 (TDP1): qHTS in cells in absence of CPT; 15% of 420,000 active; DT40 Tdp1-/- hTDP1 cells, no CPT, ATP luminescence, 48 h; Potency, µM (titrated, usually from 46.2 µM), inactives show top-dose activity change, negative = growth inhibition, hits mostly inhibitors; note: potency is the fitted concentration of half-maximal effect; % is set by controls: 0 for no effect and ±100 for the full control effect; nearly all actives have a fitted effect of over 55% in size
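Seeded 400 DT40-hTDP1 cells/well (vehicle DMSO, no 20 nM CPT); pinned compounds; ≥48 hr at 37 °C; CellTiter-Glo luminescence as viability measure.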
* = called active by the depositor; ? = inconclusive; . = not tested or not shown; ! = not confirmed by another sample; [ ] = dose if it differs, or a comment. Most compounds without a hit are left out; they make up all but 19% or so of the library. Unless noted, calls come from the whole dose curve; as a rule, active = well fitted curve in the direction sought with a large enough effect; inconclusive = small, poorly fitted or top-dose-only effect, or another doubt; inactive = no such curve, though single readings can be large; an effect the other way counts as inactive or inconclusive.

SMILES | HepG2 tox | TGFb SMAD3 inh | TDP1 inh | DT40 TDP1 CPT | IL1B secr inh | DT40 TDP1 no CPT
COc1ccc(-n2c(-c3ccco3)nc3c(cnn3-c3ccc(C)cc3)c2=O)cc1 | 5% | -14% | 0% | 12µM* | -7 | 12µM*
CCOC(=O)N1CCN(C(=O)c2ccc3c(c2)N(Cc2ccc(F)cc2)CCS3)CC1 | -27% | ? | . | 8.2µM* | 21 | 9.2µM*
O=C(Nc1ccc(-c2nc3cc(NC(=O)c4cccs4)ccc3o2)cc1)c1cccs1 | 2% | 3% | 4% | 11µM* | 4 | 13µM*
COc1ccc(S(=O)(=O)Nc2ccc(O)c(Sc3ncn[nH]3)c2)cc1 | 0% | 1% | . | ? | 1 | -17%
CCc1ccccc1NC(=O)c1ccc(CN2C(=O)CCn3nc(C)cc32)cc1 | -21% | ? | 3% | -14% | . | -8%
O=C(Nc1ccc2nc(-c3ccco3)c(-c3ccco3)nc2c1)NC1CC1 | -27% | ? | 3.2µM* | 21µM* | -2 | 23µM*
CCOC(=O)C(=O)N(C)c1c(CC)nc2c(OCCC3CCCCC3)cccn12 | -21% | -7% | . | ? | -24 | 18µM*
Cc1ccc(CN=c2c([N+](=O)[O-])nn(-c3ccc(Cl)cc3)n2O)cc1 | -5% | -10% | 6% | ? | -8 | ?
CCc1ccc(-n2nc(CO)c(C(=O)NCc3ccccc3OC)n2)cc1 | 2% | 0% | 2% | -1% | . | -3%
Cc1cc2oc(C(=O)Nc3ccc(S(N)(=O)=O)cc3)cc(=O)c2cc1C | 15% | 10% | 4% | 2% | . | -23%
CCOc1ccc(CCNC(=O)C2Cc3ccccc3N2C(=O)CC)cc1OCC (centres undefined) | 5% | 0% | 1% | ? | . | -29%
CCC(OC(=O)C(CC(C)C)NC(=O)c1ccccc1)C(=O)Nc1nnc(C)s1 (centres undefined) | -1% | -4% | 1% | ? | 17 | 5.8µM*
Cc1cnc(C(=O)NCC(=O)Nc2ccccc2Br)cn1 | 7% | 2% | ? | 1% | 16 | -13%
O=C(Nc1nnc(-c2ccc3c(c2)CCCC3)o1)c1c(F)cccc1F | -11% | 3% | 7% | 10% | 3 | -19%
CN1CCN(S(=O)(=O)c2ccc(NC(=S)NC(=O)C3CCC3)cc2)CC1 | -10% | 2% | 3% | -17% | 15 | ?
COc1cccc2c1Oc1ncccc1N(C(=O)Nc1cccc(Cl)c1)C2 | 3% | -21% | 7% | ? | . | ?
O=C(O)c1ccc([N+](=O)[O-])c2c1C(=O)c1ccccc1C2=O | 1% | -18% | . | -5% | 6 | -22%
CC(=O)c1c(N2CCCCC2)nc(=S)n(Cc2ccccc2)c1C | -9% | 4% | 0% | 26µM* | -18 | ?
Cc1c(CCNC(=O)c2ccc(Br)o2)sc2nc(-c3ccc(F)cc3)nn12 | -41% | ? | 10% | 12µM* | . | 4.6µM*
CCCCc1c(C)c(C#N)c2[nH]c3ccccc3n2c1=O | -52% | 3.2µM* | 5% | 23µM* | 54 | 16µM*
CC1CCCCN1Cc1c(O)ccc2c(=O)c(-c3ccc(Cl)cc3Cl)coc12 (centres undefined) | 13% | 2% | 3% | -15% | -22 | 0%
O=C(Nc1ccc(F)c(Cl)c1)C1CCCN(c2ncnc3onc(-c4ccc(F)cc4)c23)C1 (centres undefined) | -14% | ? | 5% | -80% | . | 15µM*
Cc1ccc2c(c1)c1c(c(=O)n(-c3cccc(Cl)c3)c(=O)n1CC(=O)NCCC1=CCCCC1)n2C | -32% | -5% | -3% | -2% | . | 1%
Cc1ccc2occ(/C=N/NC(=O)c3ccc(O)cc3)c(=O)c2c1 | -8% | 1% | 2%[56.1 µM] | ? | 0 | ?
Cn1c(=O)c2c([nH]c(=S)n2Cc2ccc(Cl)cc2)n(C)c1=O | -14% | 4% | . | -27% | 45 | -16%
SMILES | HepG2 tox | TGFb SMAD3 inh | TDP1 inh | DT40 TDP1 CPT | IL1B secr inh | DT40 TDP1 no CPT
COc1ccc(CCNc2ncnc3c2nnn3C)cc1 | -30% | ? | 5% | 16µM* | . | 21µM*
C[C@@]1(C(=O)O)NCCc2cc(O)c(O)cc21 | . | . | . | 11µM* | . | 11µM*
CC1=CC(C)(C)N=C(Nc2ccc(C)cc2)S1 | -46% | 0% | 3% | ? | -65* | ?
O=C(c1ccc(CSc2nc3ccncc3[nH]2)cc1)N1CCCCCC1 | -38% | -16% | . | ? | 48 | ?
O=C1c2ccccc2C(c2nnnn2Cc2ccccc2)N1Cc1cccs1 (centres undefined) | . | . | . | -2% | 0 | ?
CCC(=O)N(Cc1cc(=O)[nH]c2ccccc12)c1ccc(C)cc1C | -1% | 0% | . | -10% | 23 | 9%
CCOc1ccccc1/C=C(/NC(=O)c1ccccc1)C(=O)NC(C)c1ccccc1 (centres undefined) | -12% | -27% | -2% | 23µM* | -24 | ?
CC(NS(=O)(=O)c1ccc(N)cc1)C1CC2CCC1C2 (centres undefined) | -4% | 5% | 0% | -10% | ? | ?
COc1ccc(CCC(=O)NCc2nc3cccnc3n2Cc2ccccc2)cc1 | -23% | -6% | 8% | ? | . | 16µM*
CCN(C(=O)c1cn(-c2ccc(OC)cc2)c(=O)c2ccccc12)c1cccc(Cl)c1 | -23% | 16µM* | 0% | 16µM* | . | 16µM*
Cc1cccc(C)c1NC(=O)CN1C(=O)S/C(=C\c2cccn2C)C1=O | 10% | -6% | -4% | -24% | -19 | -21%
CNC(=S)N/N=C(\C)c1ccc(-n2ccnc2)cc1 | -2% | 2% | 7% | -3% | -11 | 4%
O=C1OC2(c3cc(I)c(O)c(I)c3Oc3c2cc(I)c(O)c3I)c2c(Cl)c(Cl)c(Cl)c(Cl)c21 | . | . | 29% | . | . | .
CCCCCc1cc(=O)oc2c(C(CCN(CC)CC)c3ccc(OC)cc3)c(OC)cc(OC)c12 (centres undefined) | -101% | ? | . | 15µM* | ? | ?
CCC(C)NC(=O)C1CCC(=O)N1CCc1ccccc1 (centres undefined) | 1% | 23% | . | 2% | -2 | -2%

Assay outcomes as filed in PubChem.
